Consider 10 molecules from PubChem BioAssay.

Calls of active or inactive are those of the source. Unless noted, the rule behind the calls is not given here.

Assay [1] is described as follows: HepG2 liver cancer cell viability effects, profiling panel, resazurin fluorescence, 24 h, PK04 Diversity Set (AID 1172). The settings on record: higher = more signal. In general terms: Alamar Blue is a resazurin reagent that responds to reducing activity.
The nature of assay [2]: basal S. cerevisiae growth modulation, no modifier, primary screen, OD600, strain BY4716, 24 h, basal condition (AID 1173). The settings on record: OD600, 24 h, higher = more signal, called active from +8 up or from −8 down.
A short description of assay [3]: MM1S myeloma cell viability, profiling panel, resazurin fluorescence, basal, 24 h, PK04 Diversity Set (AID 1174).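 Note: MM1S multiple myeloma cell line.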 The settings on record: higher = more signal, called active from +8 up or from −8 down.
Assay [4] has as its target Dihydroorotate dehydrogenase (quinone), mitochondrial (Plasmodium falciparum (isolate 3D7)) (UniProt Q08210). The assay is described as follows: PfDHODH enzyme inhibitors, primary screen, biochemical, C-terminal His tag, absorbance 600 nm (AID 1175).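 Note: recombinant parasite enzyme with a five histidine tag at its C terminus.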 The settings on record: DCIP absorbance 600 nm, higher = more signal, called active from +8 up or from −8 down.
Assay [5] can be described thus: P. aeruginosa biofilm formation inhibitors, primary screen, strain PAO1, LB-PBS medium, absorbance 600 nm (AID 1176). To be noted: P. aeruginosa PAO1 growth/biofilm, A600, 12 h; higher = more signal.
Assay [6] in a line: S. cerevisiae RM11-1a growth modifiers, primary screen, strain RM11-1a, OD600, basal, 24 h (AID 1177).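 Note: cultures grown under basal conditions with no added stressor.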 The settings on record: OD600, 24 h, higher = more signal, called active from +8 up or from −8 down.
Assay [7] in a line: E. coli acrAB mutant growth effects, primary screen, E. coli filamentation inducers, strain DRC39, OD650, 24 h (AID 1178).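 Note: growth measured as culture turbidity by optical density at 650 nm.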 To be noted: higher = more signal, called active from +8 up or from −8 down.
Assay [8] in a line: E. coli acrAB mutant growth effects, primary screen, E. coli filamentation inducers, strain DRC39, OD650, 48 h (AID 1179).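 Note: screen aims at cell division blockers that make cells filament.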 To be noted: E. coli DRC39 delta-acrAB growth, higher = more signal, called active from +8 up or from −8 down.
The nature of assay [9]: RPMI8226 myeloma cell viability, profiling panel, resazurin fluorescence, basal, 24 h, PK04 Diversity Set (AID 1180).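 Note: RPMI8826 multiple myeloma cell line at 5000 cells per well.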 To be noted: higher = more signal.
Assay [10] addresses E3 ubiquitin-protein ligase XIAP (Homo sapiens) (UniProt P98170). Nature of the assay: XIAP binders, primary screen, biophysical, small-molecule microarray, fluorescence 635 nm (AID 1181).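 Note: score merges 667 nm emission and signal to noise over triplicate slides.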 To be noted: small-molecule microarray binding, higher = more signal.
The test system of assay [11] is XIP peptide (Xip251-270) binding. Nature of the assay: small-molecule binders of XIP peptide, primary screen, biochemical, small-molecule microarray, fluorescence 635/667 nm, 0.1 µg/mL protein (AID 1182). To be noted: fluorescent protein binding, 635 nm, higher = more signal, called active from +8 up or from −8 down.
The test system of another assay is XIP peptide (Xip251-270). Nature of the assay: small-molecule binders of XIP peptide, primary screen, biochemical, small-molecule microarray, fluorescence 635/667 nm, 0.5 µg/mL protein (AID 1183). To be noted: small-molecule microarray binding, fluorescence 635 nm; higher = more signal.
The nature of assay [12]: Plasmodium falciparum growth inhibition, primary screen, strain 3D7, DAPI fluorescence, 100 nL (AID 1184).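 Note: parasites grown inside human red blood cells in medium with human serum.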 To be noted: P. falciparum 3D7 growth, 3 d, higher = more signal.
Assay [13] deals with Homeobox protein Hox-A13 (Mus musculus) (UniProt Q62424). The assay is described as follows: inhibitors of HoxA13-DNA binding, primary screen, biochemical, fluorescence polarization, labeled oligonucleotide (AID 1185). The settings on record: 15 min, higher = more signal, called active from +8 up or from −8 down.
A short description of assay [14]: inhibitors of hydroxyurea-induced Chk1 phosphorylation, primary screen, imaging, HeLa, phospho-Chk1 antibody, percent positive cells (AID 1186). To be noted: hydroxyurea-induced phospho-Chk1 immunofluorescence imaging, higher = more signal.
A short description of assay [15]: inhibitors of hydroxyurea-induced Chk1 phosphorylation, primary screen, imaging, HeLa, phospho-Chk1 nuclear intensity (AID 1187). The settings on record: hydroxyurea-induced phospho-Chk1 immunofluorescence imaging, higher = more signal.

Sequence of E3 ubiquitin-protein ligase XIAP (Homo sapiens) (P98170 whole entry, looked up): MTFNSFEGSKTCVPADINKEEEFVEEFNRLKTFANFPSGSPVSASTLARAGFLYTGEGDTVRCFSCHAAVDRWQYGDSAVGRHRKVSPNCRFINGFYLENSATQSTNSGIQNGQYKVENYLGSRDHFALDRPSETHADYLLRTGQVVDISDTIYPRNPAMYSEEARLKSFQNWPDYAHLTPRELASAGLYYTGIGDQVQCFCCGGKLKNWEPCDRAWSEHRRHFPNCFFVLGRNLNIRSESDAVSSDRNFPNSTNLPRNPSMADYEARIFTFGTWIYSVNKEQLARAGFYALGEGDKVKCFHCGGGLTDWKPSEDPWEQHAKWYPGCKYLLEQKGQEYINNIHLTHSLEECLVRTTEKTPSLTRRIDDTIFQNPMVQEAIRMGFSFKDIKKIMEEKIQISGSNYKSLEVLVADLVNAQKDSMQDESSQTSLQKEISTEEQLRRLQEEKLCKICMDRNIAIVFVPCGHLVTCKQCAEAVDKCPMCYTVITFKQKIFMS
Sequence of Dihydroorotate dehydrogenase (quinone), mitochondrial (Plasmodium falciparum (isolate 3D7)) (Q08210 whole entry, looked up): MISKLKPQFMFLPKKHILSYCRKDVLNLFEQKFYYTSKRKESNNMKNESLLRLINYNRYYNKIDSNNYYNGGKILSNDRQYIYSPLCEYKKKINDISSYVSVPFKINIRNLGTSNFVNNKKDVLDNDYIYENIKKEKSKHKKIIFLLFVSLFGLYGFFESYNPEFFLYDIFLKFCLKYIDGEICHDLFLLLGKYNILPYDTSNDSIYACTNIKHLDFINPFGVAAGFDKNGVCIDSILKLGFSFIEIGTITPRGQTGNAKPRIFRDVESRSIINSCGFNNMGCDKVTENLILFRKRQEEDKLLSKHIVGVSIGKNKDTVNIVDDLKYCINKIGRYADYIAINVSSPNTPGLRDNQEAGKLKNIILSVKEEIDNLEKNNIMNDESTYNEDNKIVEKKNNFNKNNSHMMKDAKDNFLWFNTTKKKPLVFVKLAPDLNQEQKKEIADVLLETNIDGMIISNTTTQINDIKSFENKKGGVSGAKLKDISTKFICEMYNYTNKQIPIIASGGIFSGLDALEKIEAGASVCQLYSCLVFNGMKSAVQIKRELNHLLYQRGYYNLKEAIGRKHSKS
Sequence of Homeobox protein Hox-A13 (Mus musculus) (Q62424 whole entry, looked up): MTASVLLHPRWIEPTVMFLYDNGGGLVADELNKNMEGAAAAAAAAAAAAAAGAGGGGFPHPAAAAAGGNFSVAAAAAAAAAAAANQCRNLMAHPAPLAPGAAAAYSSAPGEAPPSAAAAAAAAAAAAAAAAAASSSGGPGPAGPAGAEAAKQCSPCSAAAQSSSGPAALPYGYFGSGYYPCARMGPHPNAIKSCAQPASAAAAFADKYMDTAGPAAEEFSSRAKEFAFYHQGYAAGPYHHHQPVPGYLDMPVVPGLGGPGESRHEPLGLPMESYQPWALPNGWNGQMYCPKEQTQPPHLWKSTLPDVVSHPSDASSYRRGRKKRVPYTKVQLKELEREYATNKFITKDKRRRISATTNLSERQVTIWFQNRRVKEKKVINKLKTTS

For the molecule `C=C(CCCC)C(=O)CC[C@H](OC(C)=O)c1ccccc1OCCO`, the z-score is -1.32 in [1]; -2.49 (inactive) in assay [2]; -2.2 (inactive) in assay [3]; -1.24 (inactive) in [5]; 0.0549 (inactive) in assay [6]; -1.17 (inactive) in [7]. The z-score in assay [8] was -1.1 (inactive); in assay [9] it was -2.13; in [12] it was -2.52; in assay [13], -5.49 (inactive); in assay [14], -0.384 (inactive); in assay [15] it was 0.126 (inactive). The composite z-score in assay [4] is -0.573 (inactive); in assay [10], -0.0696; in assay [11], 0.551 (inactive); in the assay with XIP peptide (Xip251-270) it was 0.439.

Take `COCCCN1C(=O)[C@@]2(Cc3ccccc31)c1ccccc1C(=O)N(Cc1ccccc1OC)[C@H]2c1ccc(CO)cc1`: the z-score in assay [1] was -0.525; in assay [2] it was -0.0955 (inactive); in assay [3], -0.309 (inactive); in assay [5], 0.292 (inactive); in assay [6], -0.724 (inactive); in assay [7] it was 0.487 (inactive). In addition, the z-score in [8] was -0.128 (inactive); in assay [9] it was -0.0935; in assay [12], 0.861; in assay [13] it was -2.34 (inactive); in assay [14], 0.177 (inactive); in assay [15] it was 0.217 (inactive). Besides, the composite z-score in assay [4] is -3.75 (inactive); in assay [10], -0.0622; in assay [11] it was -0.184 (inactive); in the assay on XIP peptide (Xip251-270), 0.0806.

With `CN1C(=O)C2C=CC(C(O)c3ccc(-c4ccccc4)s3)N(Nc3ccccc3)C2C1=O` (stereo not given), the z-score in assay [1] was -0.208; in assay [2], -1.02 (inactive); in assay [3], -1.03 (inactive); in assay [5], 1.6 (inactive); in assay [6], 0.0727 (inactive); in assay [7], 0.243 (inactive). The z-score is -0.0198 (inactive) in assay [8]; -0.985 in [9]; 1.23 in assay [12]; -4.68 (inactive) in [13]; -0.11 (inactive) in assay [14]; -0.316 (inactive) in assay [15]. In addition, the composite z-score in assay [4] was 0.71 (inactive); in assay [10], 0.148; in assay [11] it was 0.844 (inactive); with XIP peptide (Xip251-270), 0.753.

`CCCCNC(=O)c1ccc(C#C[Si](C)(C)C)c(OC(C)=O)c1`: the z-score was -0.0319 in assay [1]; -1.09 (inactive) in [2]; -0.757 (inactive) in assay [3]; -1.44 (inactive) in assay [5]; 0.846 (inactive) in [6]; 1.17 (inactive) in assay [7]. Besides, the z-score in assay [8] was -0.925 (inactive); in assay [9], 0.0873; in assay [12], -1.27; in assay [13] it was -4.82 (inactive); in assay [14] it was 0.0588 (inactive); in [15] it was 0.103 (inactive). Further, the composite z-score in assay [4] is -1.4 (inactive); in assay [10], -0.326; in assay [11], -0.0158 (inactive); in the assay on XIP peptide (Xip251-270) it was -0.351.

For `COCCOC(=O)N1C(=O)[C@@]2(c3cc(C#CC4=CCCCC4)ccc31)[C@H](c1ccc(OCCO)cc1)N1[C@H](c3ccccc3)[C@H](c3ccccc3)OC(=O)[C@H]1[C@@H]2C(=O)N1CCCCCCC1`, the z-score in assay [1] was -0.748; in [2], -0.747 (inactive); in [3] it was -0.168 (inactive); in assay [5] it was 3.23 (inactive); in [6], -0.766 (inactive); in [7] it was -0.363 (inactive). Also, the z-score in assay [8] was 0.817 (inactive); in [9] it was -0.435; in assay [12], -2.06; in [13], -15.2 (active); in [14], -0.002 (inactive); in [15], 0.437 (inactive). For the same molecule, the composite z-score in assay [4] is -0.859 (inactive); in assay [10], 0.248; in [11], 1.32 (inactive); in the assay with XIP peptide (Xip251-270), 0.822.

As to `COc1cc2c(cc1O)C(C1CC1)N(Cc1ccc([N+](=O)[O-])o1)CC2` (stereo not given), the z-score in assay [1] is -0.145; in [2] it was -1.49 (inactive); in [3], -0.0144 (inactive); in assay [5] it was 0.0898 (inactive); in [6] it was -0.346 (inactive); in [7], -0.698 (inactive). Further, the z-score in assay [8] is -0.821 (inactive); in assay [9] it was 0.211; in [12] it was -0.993; in assay [13], -6.04 (inactive); in assay [14], -0.0479 (inactive); in [15], 0.125 (inactive). The composite z-score is -4.24 (inactive) in assay [4], 0.234 in assay [10], 0.402 (inactive) in assay [11] and 0.315 with XIP peptide (Xip251-270).

As to `N#Cc1ccc(C(O)C2C=CC3C(=O)NC(=O)C3N2Nc2ccccn2)cc1` (stereo not given), the z-score was -1.62 in assay [1]; -0.055 (inactive) in assay [2]; -0.601 (inactive) in [3]; 0.791 (inactive) in [5]; -1.57 (inactive) in assay [6]; 0.0007 (inactive) in [7]. Besides, the z-score was 1.25 (inactive) in [8]; -0.353 in assay [9]; -0.557 in [12]; -1.11 (inactive) in assay [13]; -0.0275 (inactive) in assay [14]; 0.114 (inactive) in [15]. The composite z-score was -0.127 (inactive) in assay [4], -0.0536 in assay [10], -0.108 (inactive) in [11] and 0.669 in the assay on XIP peptide (Xip251-270).

For `CC1CC/C=C\[C@H]2OC34C=CCN(CCN5CCOCC5)C(=O)[C@H]3N(CCCCCCO)C(=O)[C@@H]4C2C(=O)O1` (stereo not given in full), the z-score in assay [1] was -0.655; in assay [2] it was -0.195 (inactive); in [3] it was -0.513 (inactive); in assay [5], -0.717 (inactive); in assay [6] it was 0.615 (inactive); in assay [7] it was 0.125 (inactive). Besides, the z-score in assay [8] is 0.602 (inactive); in assay [9] it was 0.761; in assay [12] it was 1.04; in [13] it was -5.39 (inactive); in assay [14], -0.453 (inactive); in assay [15] it was 0.519 (inactive). Also, the composite z-score was 0.85 (inactive) in assay [4], 0.288 in [10], 0.135 (inactive) in [11] and 0.935 in the assay on XIP peptide (Xip251-270).

For the molecule `COc1ccc([Si](C)(C)[C@H]2[C@H](CCO)O[C@@]3(C(=O)N(Cc4ccccc4)c4ccc(N(C=O)c5ccccc5)cc43)[C@@H]2C)cc1`, the z-score in [1] is 0.0056; in assay [2] it was 1.53 (inactive); in [3], -2.24 (inactive); in [5] it was 2.58 (inactive); in [6] it was 5.16 (inactive); in assay [7], 1.28 (inactive). Moreover, the z-score in [8] is 0.733 (inactive); in [9] it was -1.28; in assay [12], -2.74; in assay [13], -0.799 (inactive); in [14] it was 1.75 (inactive); in assay [15], 1.49 (inactive). The composite z-score was -0.363 (inactive) in assay [4], -0.0668 in [10], 0.572 (inactive) in [11] and 0.571 with XIP peptide (Xip251-270).

On to `CC(C)[C@@H](C(=O)O)n1cc(-c2ccccc2)nn1`, for which the z-score in assay [1] was -0.606; in assay [2] it was -0.291 (inactive); in assay [3], -0.372 (inactive); in assay [5] it was -0.145 (inactive); in assay [6], -0.618 (inactive); in [7], 0.0178 (inactive). Further, the z-score in [8] was -0.279 (inactive); in assay [9] it was -0.874; in assay [12], 0.273; in [13], -0.769 (inactive); in [14] it was 0.391 (inactive); in assay [15], 0.0268 (inactive). Besides, the composite z-score in assay [4] is -0.207 (inactive); in [10] it was 0.0402; in assay [11], 0.767 (inactive); in the assay with XIP peptide (Xip251-270) it was 0.237.
